PubChem BioAssay AID624351 (Southern Research Specialized Biocontainment Screening …, 2012)
The campaign covered roughly 2,400 compounds. About 1,400 (58%) were called active.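 The calls were made as follows: active = inhibition of 30% or more at any tested dose; inconclusive = primary hits over the limit that were never retested; inactive = the rest.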 So high a share suggests a set chosen from earlier hits. The list shows a part of the results.

assay: ADP Hunter readout inhibition without MgcRacGAP – biochemical, coupled enzyme counter-screen, artefact control for MgcRacGAP inhibitor project, dose response (AID 624351); conditions: fluorescence, no MgcRacGAP; series mostly up to 80 µM;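 also: signal is the ADP detection kit reading of free GDP without any GAP enzyme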

Structure (SMILES)	IC50
NC(=S)N/N=C/c1cccc(O)c1O	32.6 µM (active)
COc1cc(Br)c(CNc2cc(C)ccc2C)cc1OC	inactive
Oc1ccc(-c2csc(-c3cccnc3)n2)c(O)c1	43.4 µM (active)
O=c1[nH]c2ccccc2n2c(=S)[nH]nc12	78.8 µM (active)
OC(CNCC1COc2ccccc2O1)COCc1cccs1 (stereo not drawn)	inactive
Cc1cc(-c2n[nH]c(=S)n2/N=C/c2sccc2C)n[nH]1	62.4 µM (active)
CN(CC(=O)NCc1ccccc1)Cc1cccc(F)c1	inactive
Nc1ccc2c(c1)C(=O)c1cc(N)c(Cl)cc1-2	49.2 µM (active)
COc1cc(/C=C/C(=O)OCC(=O)c2ccc[nH]2)ccc1O	25.9 µM (active)
COc1ccc(CNc2ccc(N3CCN(C(C)=O)CC3)cc2)cc1OC	15.1 µM (active)
COc1cccc(OC)c1C(=O)N1CCN(Cc2cccnc2)CC1	inactive
C/C(=N\Nc1ccc(S(=O)(=O)N2CCCCC2)cn1)c1ccc(O)cc1	20 µM (active)
COc1ccc(NC(=S)NNS(=O)(=O)c2ccc3ccccc3c2)c(OC)c1	inactive
N#C/C(=C/c1ccc(N2CCOCC2)o1)c1nc2ccccc2[nH]1	38.6 µM (active)
CC1=NN(c2cccc(C(=O)O)c2)C(=O)/C1=C\C=C\c1ccco1	inactive
COc1cccc(/C=N/n2c(-c3n[nH]c4c3CCC4)n[nH]c2=S)c1O	54.6 µM (active)
O=C1C=CC(=O)N1c1ccccc1N1C(=O)C=CC1=O	inactive
Cc1ccccc1C(=O)Nc1ccc(N2CCCC2)cc1	70.8 µM (active)
CC(=O)c1c(C)c(C)c2n1CCn1c(C)ccc1-2	44.7 µM (active)
COc1cc(CN2CCC(C(=O)N3CCCC(C)C3)CC2)cc(Br)c1O (stereo not drawn)	inactive
CN(c1ccc(O)cc1)c1nc(-c2ccccc2)cs1	53.7 µM (active)
N#CC(C#N)=C1C=CC=CN1/C(=C\c1ccco1)C(=O)c1ccc(Cl)cc1	inactive
Cn1cccc1/C=N/N1CCN(c2ccccn2)CC1	31.9 µM (active)

Structure (SMILES)	IC50
CCOc1ccc(CN2CCN(S(=O)(=O)c3ccc(NC(C)=O)cc3)CC2)cc1	inactive
CC(=O)Nc1ccc2sn(-c3ccccc3)c(=O)c2c1	inactive
Cc1[nH]ccc2c1[nH]c1cc(=O)ccc12	61.9 µM (active)
COC(=O)CCNCCSc1nnc(-c2ccco2)n1Cc1ccccc1	inactive
COc1ccc(C(=O)N2CCN(C3CCN(Cc4ccccc4)CC3)CC2)cc1OC	inactive
COc1ccc(OCCn2ccnc2C)cc1	inactive
COc1ccc2cc(CNCCOCCOCCNCc3ccc4cc(OC)ccc4c3)ccc2c1	inactive
CC(=O)N1CCN(c2ccc(NCc3ccco3)cc2)CC1	13.1 µM (active)
Cc1cc(-c2ccccc2)nc(N/N=C/c2ccc(N(C)C)cc2)n1	80 µM (active)
COc1cc(-c2cc(-c3ccc(F)cc3)nc(N)c2C#N)ccc1O	inactive
OCCN1CCN(Cc2ccc3ccccc3c2)CC1	inactive
CN(C)c1ccc(NC2=C([N+](=O)[O-])CS(=O)(=O)C2)cc1	51.3 µM (active)
Cc1cccc(C=Nc2ccc3c4c(cccc24)CC3)c1O	32.6 µM (active)
COc1cc(/C=N/Nc2cc(C)nc(NS(=O)(=O)c3ccccc3)n2)ccc1O	41 µM (active)
C=CCn1c(N/N=C/c2ccc(O)cc2)nc2ccccc2c1=O	66.7 µM (active)
CC(C)NCC(=O)Nc1c2c(nc3ccccc13)CCC2	inactive
COc1ccc(N2C(=O)/C(=C/N(C)C)NC2=S)cc1	77.5 µM (active)
O=S1(=O)N=C(Nc2ccc(O)cc2)c2ccccc21	29.2 µM (active)
CC(=O)Nc1ccc(NC(=O)C(C)OC(=O)COc2ccc(Nc3ccccc3)cc2)cc1 (stereo not drawn)	inactive
CN1/C(=C\C=N\NC(=O)c2ccc(O)cc2)C(C)(C)c2ccccc21	74.4 µM (active)
COc1ccc2c(C)cc3n[nH]c(=S)n3c2c1	15.8 µM (active)
O=[N+]([O-])/C=C/c1cc2ccccc2[nH]1	inactive
COc1cc(-c2nc3ccccc3s2)ccc1O	18.2 µM (active)

Structure (SMILES)	IC50
CCn1c2ccccc2c2cc(N)ccc21	inactive
CCn1c(=O)n(CC)c2cc(N3CCCC3)c(NC(=O)c3cccc(Cl)c3)cc21	inactive
COC(=O)c1cc(NCc2c(F)cccc2Cl)ccc1N1CCOCC1	inactive
COc1cc(OC)c(CN2CCCN(C)CC2)cc1Br	inactive
COc1ccc(OC)c(CN2CCSCC2)c1	inactive
COc1cccc(C(=O)N2CCN(C3CCCCC3)CC2)c1	inactive
C=CCN1C(=O)CSC1=Nc1ccc(O)cc1	28.9 µM (active)
O=C(Nc1ccc(O)cc1)c1ccc2c(c1)C(=O)N(Cc1ccccc1)C2=O	inactive
COC1=C(Br)C(=O)c2nc(C)ccc2C1=O	inactive
COc1cc(/C=C2\SC(=Nc3ccccc3OC)NC2=O)ccc1O	25 µM (active)
Nc1nc(Sc2ccc([N+](=O)[O-])c3nonc23)c2[nH]cnc2n1	inactive
Cc1cc(C)nc(SCC(=O)c2ccc(O)c(O)c2)n1	38 µM (active)
CC(=O)N1CCN(c2ccc(NCc3ccccc3)cc2)CC1	8.44 µM (active)
CC(=O)Nc1ccc(S(=O)(=O)Nc2nc3ccccc3nc2Nc2ccc(C(=O)O)c(O)c2)cc1	inactive
COc1cccc(Nc2ccc(N3CCCCC3)cc2)c1OC	8.89 µM (active)
CN=c1scc(C)n1/N=C/c1ccc(O)cc1	19.3 µM (active)
CN(CCCCCCN(C)Cc1ccccc1O)Cc1ccccc1O	inactive
O=C1/C(=C\c2ccc(Cl)c(Cl)c2)CN(C(=O)CCN2CCOCC2)C/C1=C/c1ccc(Cl)c(Cl)c1	inactive
Cc1ccccc1CN1CCN(C(=O)c2cccc3ccccc23)CC1	inactive
COc1cc(/C=N/NC(=O)NC23CC4CC(CC(C4)C2)C3)ccc1O	56.2 µM (active)
CN(C)c1ccc(N=Cc2nc(-c3ccccc3)oc2OC(=O)c2cccc(Cl)c2)cc1	inactive
O=C1CCCCC/C1=N/Nc1ccc(OCc2ccccc2)cc1	inactive
